# Results published in PubChem BioAssay AID1159580 (chemical genetic matrix, 2015).
# Out of some 5,500 compounds screened, about 2,000 (36%) were called active. Inconclusive results (about 18%) are left out. This is one part of the list. A number with no mark means an inactive call. Rule as the data show it: active = normalized growth mostly below about 0.91 (no sharp cut-off); inconclusive = no clear call, values can overlap the other calls; inactive = mostly above about 0.92.
# Assay: chemical genetic growth profiling, strain panel (AID 1159580);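 also: tested at 20 µM; growth read once vehicle control cultures reached saturation at 30 °C; 1 = growth at the plate median or of vehicle wells; lower values mean less growth of the strain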
# Details: S. cerevisiae deletion strains, growth OD
smiles,measurement,setting,value
O=C(O)c1cc(O)c2c(c1)[C@@H]([C@H]1c3cc(C(=O)O)cc(O)c3C(=O)c3c(O[C@H]4O[C@H](CO)[C@@H](O)[C@H](O)[C@H]4O)cccc31)c1cccc(O[C@H]3O[C@H](CO)[C@@H](O)[C@H](O)[C@H]3O)c1C2=O,normalized growth,"locus YJR066W, strain TOR1, active compounds read low",0.934
same,normalized growth,"locus YKL009W, strain mrt4, active compounds read low",1.11
same,normalized growth,"locus YKL068W, active compounds read low",1.01
same,normalized growth,"locus YKL085W, strain MDH1 (second series), active compounds read low",1.03
same,normalized growth,"locus YKL085W, strain MDH1, active compounds read low",1.03
same,normalized growth,"locus YKL160W, strain elf1, active compounds read low",0.993
same,normalized growth,"locus YKR001C, strain vps1, active compounds read low",1.02
same,normalized growth,"locus YKR026C, strain gcn3, active compounds read low",1.02
same,normalized growth,"locus YLL001W, strain dnm1, active compounds read low",1.02
same,normalized growth,"locus YLL026W, active compounds read low",1.02
same,normalized growth,"locus YLL041C, strain sdh2, active compounds read low",1.01
same,normalized growth,"locus YLR027C, strain aat2, active compounds read low",1.02
same,normalized growth,"locus YLR039C, strain RIC1, active compounds read low",1.03
same,normalized growth,"locus YLR058C, strain SHM2, active compounds read low",1.01
same,normalized growth,"locus YLR102C, strain apc9, active compounds read low",1
same,normalized growth,"locus YLR113W, strain HOG1, active compounds read low",1.01
same,normalized growth,"locus YLR221C, strain rsa3, active compounds read low",0.986
same,normalized growth,"locus YLR258W, strain gsy2, active compounds read low",0.99
same,normalized growth,"locus YLR262C, strain YPT6 (second series), active compounds read low",0.979
same,normalized growth,"locus YLR262C, strain YPT6, active compounds read low",1.1
same,normalized growth,"locus YLR268W, strain sec22, active compounds read low",0.998
same,normalized growth,"locus YLR320W, strain mms22, active compounds read low",1.03
same,normalized growth,"locus YLR330W, strain CHS5, active compounds read low",1.01
same,normalized growth,"locus YLR342W, strain FKS1 (second series), active compounds read low",0.985
same,normalized growth,"locus YLR342W, strain FKS1, active compounds read low",1.04
same,normalized growth,"locus YLR357W, strain rsc2, active compounds read low",1.28 [resistant] (active)
same,normalized growth,"locus YLR370C, strain arc18, active compounds read low",1
same,normalized growth,"locus YLR371W, strain rom2, active compounds read low",0.999
same,normalized growth,"locus YLR384C, strain iki3, active compounds read low",1.02
same,normalized growth,"locus YLR418C, strain cdc73, active compounds read low",0.993
same,normalized growth,"locus YML016C, strain PPZ1, active compounds read low",1.01
same,normalized growth,"locus YML032C, strain rad52, active compounds read low",0.998
same,normalized growth,"locus YML120C, strain ndi1, active compounds read low",1.01
same,normalized growth,"locus YML124C, strain tub3, active compounds read low",0.997
same,normalized growth,"locus YMR058W, strain fet3, active compounds read low",1.03
same,normalized growth,"locus YMR078C, strain ctf18, active compounds read low",1
same,normalized growth,"locus YMR125W, strain sto1, active compounds read low",1.02
same,normalized growth,"locus YMR129W, active compounds read low",1.04
same,normalized growth,"locus YMR205C, strain PFK2, active compounds read low",0.958
same,normalized growth,"locus YMR223W, strain ubp8, active compounds read low",0.997
same,normalized growth,"locus YMR231W, strain pep5, active compounds read low",1.01
same,normalized growth,"locus YMR307W, strain GAS1, active compounds read low",1
same,normalized growth,"locus YNL067W, strain RPL9B, active compounds read low",1.01
same,normalized growth,"locus YNL071W, strain lat1, active compounds read low",1.03
same,normalized growth,"locus YNL128W, strain TEP1, active compounds read low",1.05
same,normalized growth,"locus YNL153C, strain GIM3, active compounds read low",1
same,normalized growth,"locus YNL183C, strain NPR1, active compounds read low",0.937
same,normalized growth,"locus YNL209W, strain ssb2, active compounds read low",1.01
same,normalized growth,"locus YNL233W, strain BNI4, active compounds read low",1.01
same,normalized growth,"locus YNL248C, strain rpa49, active compounds read low",1
same,normalized growth,"locus YNL250W, strain rad50, active compounds read low",1.02
same,normalized growth,"locus YNL271C, strain bni1, active compounds read low",1
same,normalized growth,"locus YNL298W, strain CLA4, active compounds read low",0.993
same,normalized growth,"locus YNL307C, strain MCK1, active compounds read low",1.01
same,normalized growth,"locus YNL322C, strain KRE1 (second series), active compounds read low",1.02
same,normalized growth,"locus YNR049C, strain mso1, active compounds read low",1.05
same,normalized growth,"locus YNR052C, strain pop2, active compounds read low",0.978
same,normalized growth,"locus YOL006C, strain TOP1, active compounds read low",1.04
same,normalized growth,"locus YOL012C, strain htz1",0.926
same,normalized growth,"locus YOL147C, strain pex11, active compounds read low",1
same,normalized growth,"locus YOR001W, strain rrp6, active compounds read low",1.04
same,normalized growth,"locus YOR061W, strain CKA2, active compounds read low",1.02
same,normalized growth,"locus YOR069W, strain VPS5, active compounds read low",1.02
same,normalized growth,"locus YOR070C, strain gyp1, active compounds read low",1.08 [resistant] (active)
same,normalized growth,"locus YOR080W, strain dia2, active compounds read low",1.13 [resistant] (active)
same,normalized growth,"locus YOR083W, strain WHI5, active compounds read low",0.957
same,normalized growth,"locus YOR106W, strain vam3, active compounds read low",0.979
same,normalized growth,"locus YOR136W, strain idh2, active compounds read low",1.01
same,normalized growth,"locus YOR144C, strain elg1, active compounds read low",1.01
same,normalized growth,"locus YOR184W, strain ser1, active compounds read low",1.02
same,normalized growth,"locus YOR231W, strain MKK1, active compounds read low",0.988
same,normalized growth,"locus YOR265W, strain rbl2, active compounds read low",1.01
same,normalized growth,"locus YOR270C, strain vph1, active compounds read low",1.05
same,normalized growth,"locus YOR290C, strain snf2, active compounds read low",0.997
same,normalized growth,"locus YOR316C, strain cot1, active compounds read low",1
same,normalized growth,"locus YPL051W, strain arl3, active compounds read low",0.995
same,normalized growth,"locus YPL055C, strain LGE1, active compounds read low",1.01
same,normalized growth,"locus YPL078C, strain atp4, active compounds read low",0.979
same,normalized growth,"locus YPL106C, strain sse1, active compounds read low",0.977
same,normalized growth,"locus YPL240C, strain hsp82, active compounds read low",0.993
same,normalized growth,"locus YPL241C, strain CIN2, active compounds read low",1.02
same,normalized growth,"locus YPL256C, strain CLN2, active compounds read low",1.03
same,normalized growth,"locus YPR119W, strain clb2, active compounds read low",1
same,normalized growth,"locus YPR141C, strain kar3, active compounds read low",1
same,normalized growth,"locus YPR163C, strain tif3, active compounds read low",1.01
same,normalized growth,"locus YPR167C, strain met16, active compounds read low",0.99
same,normalized growth,"strain wtn01, active compounds read low",1.01
